Results filed as inconclusive are left out. Active and inactive are the calls of the source. How the source made its calls, unless noted: active means hit-call score of the fitted dose curve at least 0.9, where 1 is the maximum; inactive means score below 0.9.
test system: not listed separately; experiment: ATG_VDRE_CIS: Attagene CIS-FACTORIAL HepG2 Assay for human Vitamin D Receptor Element (VDRE) (AID 2282968); details: HepG2 VDRE cis-reporter transcription, actives raise or lower the signal
How it was run: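 Compounds were applied for 24 h to HepG2 cells transfected with promoter-regulated reporter units. Total RNA was reverse-transcribed, and reporter amplicons were fluorescently labelled and sized by capillary electrophoresis.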

Row | SMILES | outcome | AC50
1 | O=C1CCCCCCCCCCCCCC1 | inactive | 
2 | CCCC(=O)OC/C=C(\C)CCC=C(C)C | inactive | 
3 | COC(=O)c1ccccc1 | inactive | 
4 | O=C(O)/C=C/C(=O)O | inactive | 
5 | C=CCOCC(CC)(CO)COCC=C | inactive | 
6 | CN1CCCC1 | inactive | 
7 | CCO[Si](CCCN)(OCC)OCC | inactive | 
8 | CCCCCCC1CCC(=O)O1 (centres undefined) | inactive | 
9 | O=[N+]([O-])c1ccccc1C(F)(F)F | inactive | 
10 | CCC(C)=NO | inactive | 
11 | COc1cccc(OC)c1C(=O)O | inactive | 
12 | C=C1CC[C@H]2C[C@@H]1C2(C)C | inactive | 
13 | Cc1cc(-n2nc3ccc(Cl)cc3n2)c(O)c(C(C)(C)C)c1 | inactive | 
14 | CCCCCCC1CCCC(=O)O1 (centres undefined) | inactive | 
15 | c1ccc(CNc2ncnc3nc[nH]c23)cc1 | inactive | 
16 | CC(C)=CCOC(=O)c1ccccc1 | inactive | 
17 | CC(C)(C)NC(=O)[C@@H]1CN(Cc2cccnc2)CCN1C[C@@H](O)C[C@@H](Cc1ccccc1)C(=O)N[C@H]1c2ccccc2C[C@H]1O | inactive | 
18 | Oc1cccc2ccccc12 | inactive | 
19 | Oc1ccc(Oc2ccccc2)cc1 |  | 38.4 µM (active)
20 | CN(C)c1ccc(C(c2ccccc2)c2ccc(N(C)C)cc2)cc1 |  | 7.62 µM (active)
21 | CCCCCC[C@@H](O)C/C=C\CCCCCCCC(=O)O | inactive | 

biological target: Nuclear receptor subfamily 1 group I member 3 (Homo sapiens) (UniProt Q14994); experiment: ATG_CAR_TRANS: Attagene TRANS-FACTORIAL HepG2 Assay for human Constitutive Androstane Receptor (CAR) (AID 2282969; active means hit-call score of the fitted dose curve at least 0.9, where 1 is the maximum;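 further: activators raise reporter mRNA above DMSO so AC50 marks induction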); details: HepG2 Attagene TRANS-FACTORIAL CAR reporter
Sequence (Q14994 whole entry, looked up, the tested form may be a part): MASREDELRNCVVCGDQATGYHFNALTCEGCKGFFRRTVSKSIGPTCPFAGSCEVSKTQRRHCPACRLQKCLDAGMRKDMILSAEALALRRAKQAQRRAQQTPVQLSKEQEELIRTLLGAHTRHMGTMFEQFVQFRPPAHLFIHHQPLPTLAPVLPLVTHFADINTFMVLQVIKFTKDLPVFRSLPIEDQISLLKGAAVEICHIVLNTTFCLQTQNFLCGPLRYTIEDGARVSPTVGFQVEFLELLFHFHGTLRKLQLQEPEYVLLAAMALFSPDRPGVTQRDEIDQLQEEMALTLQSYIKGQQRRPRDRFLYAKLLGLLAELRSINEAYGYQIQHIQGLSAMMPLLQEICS
How it was run: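 Transiently transfected HepG2, multiplex TRANS reporters (CAR-Gal4 chimera driving GAL4-UAS reporter). 24 h dosing. Readout: reporter transcript by RT-PCR + capillary electrophoresis, fluorescence intensity; positive direction vs DMSO.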

Row | SMILES | outcome
22 | CNC(=C[N+](=O)[O-])NCCSCc1csc(CN(C)C)n1 | inactive
23 | CCCC(=O)OC/C=C(\C)CCC=C(C)C | inactive
24 | CCCCCCC(O)CCCCCCCCCCC(=O)OC (centres undefined) | inactive
25 | C/C=C(\C)C(=O)OCC/C=C\CC | inactive
26 | CC/C=C\CC/C=C/C(OCC)OCC | inactive
27 | C=CCOCC(CC)(CO)COCC=C | inactive
28 | CN1CCCC1 | inactive
29 | O=[N+]([O-])c1ccccc1C(F)(F)F | inactive
30 | CCC(=O)OCc1ccc(OC)cc1 | inactive
31 | CCC(C)=NO | inactive
32 | COc1cccc(OC)c1C(=O)O | inactive
33 | CCCCCC1CCCC(=O)O1 (centres undefined) | inactive
34 | COC(=O)[C@]1(C)CCC[C@@]2(C)[C@H]1CC=C1C=C(C(C)C)CC[C@@H]12 | inactive
35 | Cc1cc(-n2nc3ccc(Cl)cc3n2)c(O)c(C(C)(C)C)c1 | inactive
36 | NC(=O)c1ccc(N)cc1 | inactive
37 | CC(C)(C)NC(=O)[C@@H]1CN(Cc2cccnc2)CCN1C[C@@H](O)C[C@@H](Cc1ccccc1)C(=O)N[C@H]1c2ccccc2C[C@H]1O | inactive
38 | CN(C)c1ccc(C(c2ccccc2)c2ccc(N(C)C)cc2)cc1 | inactive
39 | c1ccc2c(c1)Oc1ccccc1S2 | inactive
